# Experimental data reported in ChEMBL document CHEMBL3988442, “University of Dundee, Small-Polar-MMV Screening Library” (2021).
# About 13,000 (27%) of roughly 48,000 compounds showed an effect of 50% or more. Some of the results follow.
# Test system: Wolbachia pipientis
# Test: Anti-Wolbachia Cell-Based Screen
# Format: functional
# Set-up: scale not given: in the data most compounds retested in dose-response had high values
# Conditions: 5 µM
row,Structure (SMILES),Percent Effect [%]
1,Cc1ccc(NC(=O)NCC2CCS(=O)(=O)C2)cc1Cl (centres undefined),41.82
2,COCC(O)CNc1cncc(Br)c1 (centres undefined),-2.667
3,COc1cccc(CN2C[C@H]3CCNCC[C@H]3S2(=O)=O)c1,18.94
4,COc1ccc(C2CCN(CCCC#N)CC2)cc1,4.999
5,COCCN(CC1CCCN(C2Cc3ccccc3C2)C1)C(=O)CO (centres undefined),-6.477
6,Fc1ccc(N2CCOC3(COCCN(c4ncccn4)C3)C2)cc1.O=C(O)C(F)(F)F (centres undefined),20.84
7,NC(=O)CN1CC2(CCC1=O)CCN(Cc1ccc(Cl)c(F)c1)CC2,13.87
8,O=C(c1nc(=O)[nH][nH]1)N1CCC2(CCCCC2)C1,-9.423
9,O=C(NCC1(O)CCSC1)c1ccoc1 (centres undefined),12.35
10,Cn1cc(C(=O)Nc2cccc(F)c2)ccc1=O,0.158
11,c1ccc(N2CCC(c3ccncc3)CC2)cc1,167
12,CC1CN(C(=O)c2nccnc2N)c2ccc(F)cc2O1 (centres undefined),-7.593
13,Cc1[nH]c(=O)[nH]c(=O)c1CN1CCCC(CCc2ccc(F)cc2F)C1 (centres undefined),2.06
14,Cc1nnc(N2CCO[C@H]3[C@@H](OCc4ccccn4)CC[C@@H]32)s1.O=C(O)C(F)(F)F.O=C(O)C(F)(F)F,0.4576
15,CC(C)c1nccn1-c1cncc(C2CCCN2Cc2cccnc2)n1 (centres undefined),151.3
16,CN(C)Cc1nn(C)c2c1CCN(C(=O)c1cccnc1)C2,84.36
17,Cc1cc(=O)n2ncnc2n1CC(O)c1ccccc1F (centres undefined),-9.153
18,O=C(NC1CCN(Cn2nc(-c3ccccc3)oc2=O)CC1)C1CC1,15.64
19,O=C(O)C(F)(F)F.O=C(O)C(F)(F)F.c1cncc(COCc2n[nH]c3c2CN(Cc2ccco2)C3)c1,1.979
20,Cc1cccnc1[C@H](C)Nc1nc(-c2cccnc2)nc2c1CNC2,-9.004
21,COc1ccc(C)cc1C(C(=O)O)N1CCN(Cc2ccccn2)CC1 (centres undefined),-8.065
22,Cc1cccc(CN2CCCC2c2cncc(Nc3nncs3)n2)c1 (centres undefined),111.5
23,CN(Cc1cc(-c2ccccc2)no1)Cc1nccn1C,8.065
24,Cc1cccc(-c2cccc(CC3(C(=O)O)CCOCC3)c2)c1,103
25,Fc1cnc(N2CC[C@@H]3CN(Cc4ccncc4)CCO[C@@H]3C2)nc1.O=C(O)C(F)(F)F.O=C(O)C(F)(F)F.O=C(O)C(F)(F)F,-11.92
26,C[C@@H]1CN(C(=O)CCN2CCCC2)CC[C@@]1(O)C1CCOCC1,18.72
27,CC(C)c1cc(NCC2(N3CCOCC3)CCCCC2)ncn1,-13.37

row,Structure (SMILES),Percent Effect [%]
1,CC(C)NC(=O)[C@@H]1C[C@@H](N)CN1C(=O)CCSCc1ccc(F)cc1,-8.578
2,Cc1noc(C)c1CNCC1CCN(CC(O)c2ccccc2)CC1 (centres undefined),0.6409
3,CCCNC(=O)CCC(=O)Nc1ccc(-n2cncn2)c(F)c1,-8.923
4,CN1CCCN(c2nccc(-c3cncnc3C3CCCCC3)n2)CC1,86.07
5,Cc1nnc([C@H]2C[C@H]3OCC[C@H]3N(S(=O)(=O)CC(C)C)C2)o1,-13.43
6,CCc1noc(CNCC2CCCN2c2cccnn2)n1 (centres undefined),129.4
7,CCOCCNC(=O)[C@@H]1CCCN1c1nccc(Nc2ccccc2)n1,123.1
8,Cl.O=C(c1ccccc1F)N1CC2(CCNCC2)c2cc(Cl)ccc21,106.3
9,CC(c1nc(C2CC2)no1)N1CCN(CCn2ccccc2=O)CC1 (centres undefined),-4.377
10,O=C(O)CC(NC(=O)c1cc(Br)c[nH]1)c1ccccc1 (centres undefined),7.291
11,Nc1nc(N)c2c(n1)OC1(CCN(C(=O)CC3CCCCN3)CC1)C2 (centres undefined),102.3
12,CCSCCC(C)N(C)C(=O)c1ccc(C)o1 (centres undefined),3.019
13,CCS(=O)(=O)N1CCC2(CC1)CCn1c(-c3cnn(C)c3)cnc12.O=C(O)C(F)(F)F,2.009
14,Cc1ccc([C@@H]2CN(C(=O)CCc3cc(Cl)no3)C[C@H]2N(C)C)cc1,-9.949
15,O=C(O)C(F)(F)F.O=C([C@@H]1CN(Cc2nccs2)C[C@H]2OCC[C@H]21)N1CCOCC1,-26.11
16,Cc1cccc(-c2ccc(C(=O)NCC3CCCOC3)c(=O)[nH]2)c1 (centres undefined),108.2
17,CCc1ncc2c(n1)CN(CC1CCCCO1)CC2 (centres undefined),-28.59
18,CC(C)c1nnc2n1CCN(c1nc3ccccc3o1)C2,11.04
19,Cc1cc(-c2nn(C)c(Cl)c2CN2CCOC(C(=O)O)C2)no1 (centres undefined),-7.215
20,Cc1ccc(C(=O)N(Cc2ccc(F)cc2F)C2CC2)c(=O)[nH]1,-11.26
21,CN1CC(c2ccccc2)CC2(CCN(Cc3ncc[nH]3)CC2)C1 (centres undefined),-21.2
22,CNS(=O)(=O)c1cccc(CNCc2ccsc2)c1,4.811
23,COc1ccccc1OC1CCN(C(=O)CCCN2CCOCC2)CC1,10.26
24,COc1cc(CNc2cnn(C)c2)cc2c1OCCO2,-0.1017
25,CC(C)C(NCc1ccc(Cn2cncn2)cc1)c1ccccc1 (centres undefined),124.9
26,Cc1cc(N(C)C)nc(N2CCn3c(C)nnc3C2)n1,-0.4749
27,CC1CCC(NC(=O)Nc2ccc(CC(=O)N(C)C)cc2)CC1 (centres undefined),5.136

row,Structure (SMILES),Percent Effect [%]
1,CCCn1ncnc1C(C)NC(=O)CC1CCN(C(C)C)CC1 (centres undefined),-1.645
2,O=C1CCc2cc(-c3csc(CCN4CCCC4=O)n3)ccc2N1,-1.736
3,CN(C)S(=O)(=O)N1CCCC(C)(c2ncc(C(N)=O)s2)C1 (centres undefined),191.5
4,O=C(Nc1ccccc1)C1CN(Cc2cccs2)CC12CCOCC2 (centres undefined),0.5273
5,Cc1ccsc1C(=O)N1CCc2ncc(CN(C)C)n2CC1.O=C(O)C(F)(F)F,-9.607
6,COCCCOc1ccc(C(=O)N(Cc2cnn(C)c2)C(C)C)cn1,5.983
7,Cn1cc(CNCCOc2ccc(F)c(F)c2)c(-c2cccnc2)n1,7.876
8,Cc1ccc(OC2(C(=O)O)CCN(C/C=C/c3ccco3)CC2)cc1,-1.713
9,CN1CCOC(CNCc2cccc(OC(F)(F)F)c2)C1 (centres undefined),76.13
10,CS(=O)(=O)NCCNC(=O)NC1(c2ccc(F)cc2)CCCC1,1.188
11,Cc1cc(CN(C)CC2CC(C3CCCCC3)=NO2)no1 (centres undefined),7.354
12,Cc1cnc(NCc2csc(C(C)C)n2)nc1-c1cnn(C)c1,93.26
13,CN(C)CCN1C(=O)CCC12CCCN(C(=O)c1ccncc1F)C2.O=C(O)C(F)(F)F (centres undefined),122.1
14,CN1CCOC(CNCc2coc(-c3ccc(Cl)cc3)n2)C1 (centres undefined),81.44
15,Cc1[nH]ccc1C(=O)N1CCN(C)C2(CCC(=O)N(C)CC2)C1 (centres undefined),98.32
16,CN1CCN(c2nccc(-c3cncnc3C3CCCCC3)n2)CC1,58.46
17,Cc1cc(N2CCN(C(=O)Cc3ccc4c(c3)OCO4)CC2)cc(C)n1,-8.837
18,Cc1ncc(CN(C)C(=O)Nc2cccc(C(=O)N3CCOCC3)c2)s1,-6.788
19,CNCc1cc(F)ccc1Oc1ccc(F)cc1,114.4
20,COC(=O)CCCN(C)C(=O)c1cc(F)cc2[nH]cnc12,-15.15
21,N#Cc1cc2c(nc1O)CCCCC2,109.4
22,CCCN(Cc1ccc(S(=O)(=O)NC)cc1)Cc1ccccc1OC,2.153
23,Cc1cccc(C(=O)N2CCc3c(COCC4CC4)cncc3C2)n1,-8.984
24,CCC1CN(C(=O)c2ncccc2O)CCC(=O)N1Cc1ccccc1 (centres undefined),-8.07
25,Cc1ccc(N2CCC3(CCN(Cc4csc(C)n4)C3=O)C2)nn1 (centres undefined),95.91
